Bioassay records (PubChem BioAssay)
PP5 inh: PP5 phosphatase inhibitors, primary screen, biochemical, fluorescence | purified PP5c, OMFP substrate fluorescence | inhibition, % at 6.7 µM | 320,000 tested, 0.18% active | AID 1987, 2009;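 active = inhibition above the campaign's mean inhibition across all tested compounds plus 3 SD, cut at about 9.5% in these data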;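 also: 0% = DMSO only and 100% = 100 µM cantharidin control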
Target sequence (P53041 whole entry, looked up): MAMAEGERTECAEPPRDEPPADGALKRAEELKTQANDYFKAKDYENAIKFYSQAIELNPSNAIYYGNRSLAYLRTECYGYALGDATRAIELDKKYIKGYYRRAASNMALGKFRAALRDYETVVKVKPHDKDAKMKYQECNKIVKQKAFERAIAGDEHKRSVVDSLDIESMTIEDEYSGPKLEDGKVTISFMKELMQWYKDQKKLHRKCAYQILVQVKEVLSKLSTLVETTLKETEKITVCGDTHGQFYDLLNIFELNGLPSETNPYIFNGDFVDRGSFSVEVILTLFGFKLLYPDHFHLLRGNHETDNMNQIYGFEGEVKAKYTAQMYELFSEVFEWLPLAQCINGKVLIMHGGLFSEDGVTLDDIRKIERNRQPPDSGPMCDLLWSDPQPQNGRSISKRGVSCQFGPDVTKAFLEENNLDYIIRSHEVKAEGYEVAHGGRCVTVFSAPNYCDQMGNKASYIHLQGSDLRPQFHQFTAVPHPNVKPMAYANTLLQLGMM
LYPLA2 counter: LYPLA2 inhibitors, primary screen, counter-screen for PME1 inhibitor project, biochemical, fluorescence polarization, FP-Rh probe ABPP; Acyl-protein thioesterase 2 (Homo sapiens), O95372; recombinant LYPLA2; inhibition, % at 5.9 µM; 320,000 tested, 0.38% active;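 active = inhibition above the screen-wide mean plus 3 SD, limit set per campaign, cut at about 26% in these data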;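 also: 0% = LYPLA2 with DMSO and 100% = wells lacking LYPLA2 enzyme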
PME-1 primary: PME-1 inhibitors via competitive probe labeling, primary screen, biochemical, fluorescence polarization, FP-Rh probe, HTS; inhibition, % at 5.9 µM; 320,000 tested, 0.53% active; recombinant PME-1; Protein phosphatase methylesterase 1 (Homo sapiens), Q9Y570;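 active = inhibition above the campaign mean of all compounds plus 3 SD, cut at about 26% in these data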;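 also: competitive labeling of PME-1 active site by serine hydrolase directed probe; 0% = PME-1 with DMSO and 100% = wells lacking PME-1 enzyme; inhibitors block probe labeling so polarization falls and inhibition rises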
LYPLA1 inh: LYPLA1 inhibitors, primary screen, counter-screen for PME1 inhibitor project, biochemical, fluorescence polarization, FP-Rh probe ABPP | Acyl-protein thioesterase 1 (Homo sapiens), O75608 | recombinant LYPLA1 | inhibition, % at 5.9 µM | 320,000 tested, 0.16% active | AID 2174, 2009;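 active = inhibition above the mean of all tested compounds plus 3 SD, set per campaign, cut at about 14% in these data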;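 also: inhibitors block serine hydrolase probe labeling of LYPLA1 so polarization falls; 0% = enzyme with DMSO and 100% = wells lacking LYPLA1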
Fam108B counter: mouse Fam108B serine hydrolase inhibitors, primary screen, counter-screen for RBBP9 inhibitor project, biochemical, fluorescence polarization | 300,000 tested, 0.33% active | inhibition, % at 9.51 µM | AID 1947, 2009 | recombinant Fam108B, FP-Rh probe fluorescence polarization;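 active = inhibition above the screen mean inhibition plus 3 SD, computed separately per campaign, cut at about 18% in these data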;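 also: inhibitors lower polarization as less probe binds the enzyme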
PP1 counter: PP1-alpha phosphatase inhibitors, primary screen, counter-screen for PP5 inhibitor project, biochemical, fluorescence, OMFP substrate, single point | Serine/threonine-protein phosphatase PP1-alpha catalytic subunit (Homo sapiens), P62136 | purified PP1alpha | inhibition, % at 6.7 µM | 320,000 tested, 0.9% active | AID 2235, 2010;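 active = inhibition above the mean inhibition of all tested compounds plus 3 SD, computed separately for each screening campaign, cut at about 15% in these data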
Active calls of the source: *; / = not tested or not shown; ! = not active in a repeat. Shown are actives, neighbours in structure and some others; about 1.8% of the full set was active somewhere.

SMILES	PP5 inh	LYPLA2 counter	PME-1 primary	LYPLA1 inh	Fam108B counter	PP1 counter
CCOC(=O)C1=NOC2C3CC(C12)C1C(=O)N(CCc2ccc(OC)c(OC)c2)C(=O)C31 (stereo unspecified)	2	-1	1	0	0	-1
O=C(Nc1cc(-c2ccccc2)[nH]n1)c1ccc(Cl)cc1	1	-8	-13	-8	-3	17*
CCOc1ccccc1/C=C(\C#N)C(=O)Nc1cccc(C(=O)O)c1	-1	-1	142*	2	0	-1
CCCCn1cnc2c(c(-c3ccccc3)c(-c3ccccc3)n2Cc2ccco2)c1=N	1	5	6	4	5	4
O=c1cc(O)nc(SCc2ccccc2)n1-c1ccccc1	-1	1	-1	-1	1	17*!
NS(=O)(=O)c1ccc(CNC(=O)Cc2ccsc2)cc1	-1	-5	1	-1	1	-2
NNC(=O)c1cnn(-c2ccccc2)c1-n1cccc1	-1	3	-2	0	3	-2
COc1ccc(C)cc1NC(=O)C1CCC(CNc2c(N3CCOCC3)c(=O)c2=O)CC1 (stereo unspecified)	0	-2	2	1	2	-1
COc1ccc(Cl)cc1NC(=O)CN(C)C(=O)Cn1c(=O)oc2ccccc21	1	0	-9	-4	0	-2
Cc1cc(C)c(S(=O)(=O)N2CCCCC2CCNC(=O)C(=O)NCc2cccnc2)c(C)c1 (stereo unspecified)	-2	-6	-5	-2	-1	-3
COc1ccc(N2CCN(C(=O)CCc3ccc(S(=O)(=O)NC(C)(C)C)cc3)CC2)cc1	1	8	-5	2	0	-1
CCOc1ccc2c(c1)sc(N)[n+]2Cc1cc(C)cc2cccnc12	3	35*	12	0	1	7
CC1(C)S[C@@H]2[C@H](NC(=O)COc3ccccc3)C(=O)N2C1C(=O)OCc1cc2ccccc2n1S(=O)(=O)c1ccccc1 (stereo partly specified)	1	-25	-31	-9	-19	25*
CCc1ccc2nc(N(CCCN(C)C)C(=O)c3ccc(S(=O)(=O)N4CCc5ccccc5C4)cc3)sc2c1	2	-7	0	-8	-1	17*
Cc1c(C(=O)N2CC3(CC(c4cccc(NC(=O)CC(c5ccccc5)c5ccccc5)c4)=NO3)C[C@@H]2C(N)=O)cc([N+](=O)[O-])cc1[N+](=O)[O-] (stereo partly specified)	4	-36	-13	-19	-10	16*
O=C1NN(c2ccccc2)C(=O)/C1=C\c1cccc(OC(=O)c2cccs2)c1	-2	8	9	-2	4	4
CCN(CC(=O)Nc1c(F)cccc1F)C(=O)c1ccc2c(c1)OCO2	1	1	4	2	/	-6
CCOc1ccc(C2C(C(=O)c3ccc(C)o3)=C(O)C(=O)N2Cc2cccnc2)cc1 (stereo unspecified)	1	6	1	-1	2	15*
COCCCN=C1NN=C(c2cc(C)n(Cc3ccccc3Cl)c2C)CS1	2	4	5	0	4	15*
CC1(C)C(/C=C/C=C/C=C/C=C2\N(CCCCS(=O)(=O)O)c3ccc4ccccc4c3C2(C)C)=[N+](CCCCS(=O)(=O)[O-])c2ccc3ccccc3c21	3	-25	-52	-8	-4	59*
CCn1c(CNC(=O)c2ccccc2OC)nnc1SCC(=O)c1ccc(F)cc1	1	2	4	4	-2	-1
C/C=C(\C)C(=O)O[C@H](c1cc2ccc(=O)oc2cc1OC)[C@@H](O)C(C)(C)O	3	3	4	3	/	-5
CC(C)(C)c1ccc(C(=O)NCCCNC(=O)c2ccccn2)cc1	-2	-1	-5	-1	-1	-3
COc1ccc(C(c2c(C)n(C)n(-c3ccccc3)c2=O)c2c(C)n(C)n(-c3ccccc3)c2=O)c(OC)c1OC	3	6	1	1	-2	3
Cc1cc([N+](=O)[O-])cc(C)c1OCC(=O)N/N=C/c1ccc(OC(=O)c2ccccc2)cc1	1	1	3	-3	-1	5
SMILES	PP5 inh	LYPLA2 counter	PME-1 primary	LYPLA1 inh	Fam108B counter	PP1 counter
C/C=C(\C)C(=O)NCCN1C2=NC[C@H](C(C)C)N2C[C@H]1Cc1ccc(O)cc1	4	6	4	4	2	-3
CCS(=O)(=O)C1=NN2C(=N)/C(=C\c3ccc(OCCOc4cccc(OC)c4)c(OC)c3)C(=O)N=C2S1	3	-12	-22	-10	-4	16*
CCc1nnc(NC(=O)c2ccc(S(=O)(=O)N(CCOC)CCOC)cc2)o1	1	-7	-4	-2	6	4
Cc1cc(C)c2[nH]c(O)c(N=NC(=O)c3cc4c(s3)CCCC4)c2c1	0	-3	26*	2	0	-2
CC(C)N1CCc2c(sc(NC(=O)c3ccc(S(=O)(=O)N4CCc5ccccc54)cc3)c2C(N)=O)C1	4	-9	8	-7	5	17*
O=C1c2ccccc2C(O)(c2ccccc2)N1c1ccncc1 (stereo unspecified)	-1	2	3	1	-5	16*
Cc1cccc(N(Cc2ccccc2)C(=O)C2CCN(C(=O)c3ccccc3C)CC2)c1	3	-1	5	0	/	2
Cc1ccc(S(=O)(=O)N2CCOC2CNC(=O)C(=O)NCc2ccc(Cl)cc2)cc1 (stereo unspecified)	4	6	8	2	5	-2
Cc1c(F)cccc1NC(=O)c1ccc2c(c1)CCN2S(C)(=O)=O	3	3	3	1	-2	-2
COc1ccc(/C=C/C(=O)NC(=S)NNC(=O)c2cccs2)cc1	-2	2	3	2	-9	17*
Cc1nc(SCC(=O)NC(=O)NC(C)(C)C)nc(C)c1C	-1	3	0	0	-1	-4
COC(=O)c1ccc(C2Nc3cccc4cccc(c34)N2)cc1	0	-3	52*	-5	4	-3
CC(=O)N1CCN(c2ccc(NC(=S)NC(=O)COc3ccc(C(C)(C)C)cc3)cc2)CC1	0	12	40*	1	0	0
COc1ccc(CN2CCN(Cc3ccc(CO)o3)CC2CCO)cc1C (stereo unspecified)	-1	-4	2	-1	-3	-5
O=[N+]([O-])c1cc(Cl)ccc1N1CCCCC1	0	1	-3	-2	3	-2
Cc1cccc(N2CC(C(=O)NCc3ccco3)CC2=O)c1C (stereo unspecified)	-1	3	3	-3	/	0
Cc1cccc(C)c1NC(=O)CN(C)CC(=O)c1c(N)n(Cc2ccccc2)c(=O)n(C)c1=O	5	-3	8	0	/	0
Cc1ccc(C(=O)C2=C(O)C(=O)N(Cc3cccnc3)C2c2ccc(Cl)cc2)o1 (stereo unspecified)	2	2	-5	-1	0	16*
